IL-1B inflam inh: inflammasome signaling inhibition, IL-1 beta readout; activity change, % at 57.5 µM; 360,000 tested, 4.7% active; THP-1 LPS/ATP IL-1B secretion, AlphaLISA, 16 h; active compounds read low; in the data active = activity change below about -50%; inconclusive = mostly about -30% to -49%
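Secreted IL-1B measured by AlphaLISA bead assay after 16 h compound exposure of THP-1 cells; compounds (final up to 57.5 uM) added 1 h before LPS (250 ng/mL) and ATP (1.25 mM) stimulation; lower signal means less secretion.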
TDP1 cell noCPT: qHTS for Inhibitors of human tyrosyl-DNA phosphodiesterase 1 (TDP1): qHTS in cells in absence of CPT; DT40 Tdp1-/- hTDP1 cells, no CPT, ATP luminescence, 48 h; 420,000 tested, 15% active; Potency, µM (titrated, usually from 46.2 µM), for inactives: at the highest dose activity change, negative = growth inhibition, most hits filed as inhibitors; AID 686978, 2013; note: potency is the fitted concentration of half-maximal effect; nearly all actives have a fitted effect of over 55% in size
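Luminescent ATP content (CellTiter-Glo) served as the growth readout. Knockout chicken DT40 cells expressing human TDP1 were exposed to compounds without camptothecin for a minimum 48 hr at 37 °C.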
HT1080 IDH1KD tx: kills HT-1080 cells with IDH1 knockdown | HT-1080 IDH1 knockdown viability, ATP luminescence, 48 h | Potency, µM (series often up to 46.1 µM), without a hit: at the top dose activity, negative = toxicity, actives largely listed as cytotoxic | 360,000 tested, 2% active;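 note: potency is the fitted concentration of half-maximal effect; 0% = DMSO wells and -100% = cell-free medium wells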
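CellTiter-Glo luminescence after 48 h compound exposure at 37 degrees C of IDH1-knockdown HT-1080 cells in 5% FBS RPMI. %Activity scaled between DMSO wells and cell-free media wells, with curves fitted and assigned curve classes.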
TDP1 cell CPT: growth inhibition of DT40 Tdp1-/-;hTDP1 cells with camptothecin (screen for TDP1 inhibitors); Potency, µM (series often up to 46.2 µM), for the others: top-dose activity change, negative = growth inhibition, most hits filed as inhibitors; AID 686979; 420,000 tested, 12% active; chicken DT40 Tdp1-/-;hTDP1 cells + 20 nM CPT, ATP luminescence, 48 h; note: potency is the fitted concentration of half-maximal effect; nearly all actives have a fitted effect of over 55% in size
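Cell growth measured by CellTiter-Glo luminescence after a minimum 48 h, 37 C compound exposure with 20 nM CPT in Tdp1-knockout DT40 cells stably expressing hTDP1, seeded 400/well; qHTS titration format.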
HT1080-NT tox: kills 2HG-producing HT-1080-NT fibrosarcoma cells | Potency, µM (highest dose often 46.1 µM), for inactives: top-dose activity, negative = less viability, most hits filed as cytotoxic | 360,000 tested, 1.6% active | HT-1080-NT fibrosarcoma viability, CellTiter-Glo ATP luminescence, 48 h | AID 686970;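 note: NT is the 2HG producing partner of a matched IDH1 knockdown line; potency is the fitted concentration of half-maximal effect; 0% = DMSO-treated cells and -100% = media-only wells without cells; nearly all actives have a fitted effect of over 55% in size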
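Compounds were tested in concentration-response format on HT-1080-NT cells for 48 hours at 37 degrees C. Cell viability came from CellTiter-Glo luminescence; curves were classified by r2, response magnitude and activity.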
* = called active by the depositor; i = inactive; ? = inconclusive; / = no result given; ! = not confirmed by another sample; [ ] = dose if it differs, or a comment. Compounds with a hit are over-represented: about 19% of the library has one in this group of screens. Unless noted, calls come from the whole dose curve; as a rule, active = well fitted curve in the direction sought with a large enough effect; inconclusive = small, poorly fitted or top-dose-only effect, or another doubt; inactive = no such curve, though single readings can be large; an effect the other way counts as inactive or inconclusive. Unless noted, % is set by controls: 0 for no effect and ±100 for the full control effect.

SMILES	IL-1B inflam inh	TDP1 cell noCPT	HT1080 IDH1KD tx	TDP1 cell CPT	HT1080-NT tox
COc1cc(NC(=O)CSc2ccc3c(c2)OCCO3)cc(OC)c1OC	-2.9	20.6µM*	-6.0%	20.6µM*	-4.6%
O=C(CN1C(=O)CCSc2ccccc21)Nc1ccc2c(c1)OCO2	12.5	-21.2%	-26.3%	-12.2%	-1.8%
CCOC(=O)C1CCCN(c2cc(C)nc3cc(-c4ccc(F)cc4)nn23)C1 (stereo not drawn)	13.6	23.1µM*	?	23.1µM*	?
COc1cccc2cc(-c3nc(-c4ccccc4F)no3)c(=O)oc12	/	-27.9%	/	-4.9%	/
CCOC(=S)SCC(=O)Nc1nc(C)c(C)s1	-7.1	20.6µM*	-7.0%	16.4µM*	?
C=CC[C@@H](CC(=O)NCCO)C(=O)N[C@@H](COC(=O)[C@@H](CC=C)Cc1ccc(F)cc1)Cc1c[nH]c2ccccc12	-55.0*	?	-3.6%	?	-7.5%
COc1ccc(NC(=O)Cn2cnc3ccc(S(=O)(=O)N4CCC(C)CC4)cc3c2=O)cc1Cl	/	4.11µM*	/	7.31µM*	/
CC(C)(C)OC(=O)N1CCC[C@H]1C(=O)Nc1ccc(Br)cc1	29.5	-13.7%	-1.4%	-6.7%	4.7%
O=C(Nc1ccc2nc(SCC(=O)N3CCCc4ccccc43)sc2c1)c1ccccc1	/	18.4µM*	/	20.6µM*	/
O=S(=O)(c1ccccc1)N1c2cc(Cl)ccc2Oc2nc3ccccc3nc21	-7.6	10.3µM*	-14.3%	?	-12.9%
Cc1ccc2c(=O)cc(C(=O)NCCc3ccc(S(N)(=O)=O)cc3)oc2c1	17.5	-0.6%	2.0%	-2.7%	0.7%
O=C(N/C=N/OCc1ccc(Cl)cc1Cl)NOCc1c(Cl)cccc1Cl	-5.1	23.1µM*	16.4µM*	20.6µM*	16.4µM*
N#C/C(=C\c1cccnc1)c1ccccn1	0.0	-4.0%	-0.7%	-3.5%	-0.1%
CCCCn1nnnc1C1(C)CCC(=O)N1Cc1ccco1 (stereo not drawn)	47.3	-18.9%	0.3%	-10.7%	13.3%
CN(C)CCNC(=O)CN1C(=O)COc2ccc(S(=O)(=O)N3CCCC3)cc21	/	-16.6%	/	3.8%	/
Cc1ccc(C(=O)N2CCN(c3ccc(F)cc3)CC2)cc1NC(=O)c1nsc2ccccc12	/	20.6µM*	/	16.4µM*	/
CC(C)CCN(C(=S)Nc1cccc(F)c1)C1CCN(C(C)C)CC1	-92.0*	6.6%	-19.4%	9.9%	-1.9%
CCCCN1C[C@H](COC(=O)CCC)Oc2cccc(F)c2S1(=O)=O	16.3	-3.4%	4.6%	-13.5%	10.5%
CC(C)C[C@@H](CN1CCC[C@H]1CN1C(=O)C(=O)NC[C@@H]1Cc1ccccc1)N1C[C@H](Cc2ccccc2)N(CC2CCCCC2)C(=O)C1=O	0.0	?	?	?	?
Cc1ccc(N2CCN(S(=O)(=O)c3cc(Br)cc4c3N(C(=O)C3CC3)CC4)CC2C)cc1 (stereo not drawn)	/	16.4µM*	/	13µM*	/
CCc1ccc(C(c2c(C)nn(-c3ccccc3)c2N)c2c(C)nn(-c3ccccc3)c2N)cc1	-67.1*	?	-14.8%	?	-1.3%
COC(=O)c1sc(NC(=O)CN2CCN(c3cccc(Cl)c3)CC2)c(C(=O)OC)c1C	0.0	32.6µM*	3.7%	29.1µM*	0.6%
COc1ccc(CNC(=O)C23CC4CC(CC(Br)(C4)C2)C3)cc1	-9.7	1.0%	-16.1%	-4.7%	-1.6%
CCc1nc2c(OCC3CCCCC3)cccn2c1N(C=O)Cc1ccc(OC)cc1	-8.9	20.6µM*	?	20.6µM*	?
Cc1ccc(N2CCN(CC(O)COc3ccccc3)CC2)cc1 (stereo not drawn)	10.2	4.9%	8.1%	25.1%	22.9%
SMILES	IL-1B inflam inh	TDP1 cell noCPT	HT1080 IDH1KD tx	TDP1 cell CPT	HT1080-NT tox
COc1ccccc1C(=O)NC(=O)COC(=O)c1nc(Cl)ccc1Cl	-0.6	-2.0%	5.1%	-16.6%	8.0%
C=CCn1c(Oc2ccc(C=O)cc2OCC)nc2c1c(=O)n(C)c(=O)n2C	-12.8	-23.4%	7.6%	0.8%	-5.0%
COCc1nnc(SCC(=O)NCc2ccccc2)n1-c1ccccc1	-6.0	2.0%	10.5%	-1.1%	17.1%
CCN(Cc1ccccc1)Cc1c(O)ccc2oc(C)c(C(=O)Nc3ccccc3C)c12	/	13µM*	/	13µM*	/
Cc1ccc(-c2nc(CS(=O)(=O)CC(=O)NC3CCCCCC3)c(C)o2)cc1	?	?	14.8%	-3.6%	6.7%
Cn1c(=O)c(=O)n(C)c2cc(NS(=O)(=O)c3ccc(Br)cc3)c(Cl)cc21	/	?	/	-26.1%	/
Oc1cccc(/C=N/N(Cc2ccccc2)c2ccccc2)c1	-55.2*	?	18.4µM*	-25.3%	?
Nc1cc(S(=O)(=O)N2CCOCC2)ccc1N1CCCCC1	-8.5	?	-12.5%	23.1µM*	0.0%
N#Cc1ccccc1COC(=O)c1ccc2c(c1)OCCO2	-50.1*	-9.5%	1.8%	?	21.1%
CCN(CC)c1ccc(NC(=O)c2cccc(C)c2OC)c(C)c1	-22.2	11.2µM*	?	12.6µM*	?
CCc1ccc(CN(C(=O)c2oc3ccccc3c2C)C2CCS(=O)(=O)C2)cc1 (stereo not drawn)	-27.3	18.4µM*	-5.5%	?	-0.4%
CN(C(=O)CSc1nc2ccccc2o1)C1CCCCC1	?	29.1µM*	3.6%	?	4.6%
CCn1c(SCC(=O)Nc2cc(OC)c(OC)c(OC)c2)nnc1-c1cccs1	-2.9	20.6µM*	0.2%[9.24 µM]	?	-23.6%
c1ccc(CCCCN2CCN=C2Nc2ccccc2)cc1	-4.0	16.4µM*	-10.0%	?	-5.4%
COc1ccc(-c2noc(CN(C)C(=O)c3ccoc3C)n2)cc1	6.2	16.4µM*	-0.7%	?	-12.8%
O=C(NCC(=O)N(c1cccnc1)C(C(=O)NC1CCCC1)c1cccs1)c1ccco1 (stereo not drawn)	-17.5	4.8%	14.9%	24.5%	-3.3%
CCOC(=O)c1cc(NC(=O)c2c(C)noc2C)cc(C(=O)OCC)c1	30.7	-13.4%	0.3%	-21.8%	10.0%
O=C(C1CCCN(S(=O)(=O)c2cccc3nonc23)C1)N1CCN(c2ccccc2Cl)CC1 (stereo not drawn)	-50.5*	16.4µM*	-22.0%	23.1µM*	-0.5%
COc1ccc(NC(=O)/C=C/c2c(Cl)nc3ccccn23)cc1	?	-27.3%	12.6%	-9.6%	17.6%
Cc1ccc(OCCSc2nc3ccccc3n2CC(=O)O)cc1C	-9.5	1.3%	8.2%	7.4%	6.2%

Bioassay records (PubChem)
